# Inconclusive results are not listed. A call without a number means that no potency is given here. Unmarked numbers belong to inactive results. The source made the active and inactive calls. Calls come from the whole dose curve; as a rule, active = well fitted inhibition curve with a large enough effect; inconclusive = small, poorly fitted or top-dose-only effect; inactive = flat fitted curve, though single readings scatter.
# Legend:
# HB3 = test: qHTS profiling for inhibitors of Plasmodium falciparum proliferation (AID 504749); conditions: P. falciparum in erythrocytes, SYBR Green DNA, 72 h; series mostly up to 28.7 µM
# How it was run: (§1)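 Three-day growth assay of blood-stage parasites in erythrocytes (0.3% parasitemia, 2.5% hematocrit) at 37 C, 5% CO2, quantified by SYBR Green DNA staining after overnight detergent lysis.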
# ICS = test: as above; conditions: P. falciparum in erythrocytes, SYBR Green DNA, 72 h; series mostly up to 28.7 µM
# How it was run: as §1
# JCK = test: as above; conditions: P. falciparum in erythrocytes, SYBR Green DNA, 72 h; series mostly up to 28.7 µM
# How it was run: as §1
# N140 = test: as above; conditions: P. falciparum in erythrocytes, SYBR Green DNA, 72 h; series mostly up to 28.7 µM
# How it was run: as §1
# P93_24 = test: as above; conditions: P. falciparum in erythrocytes, SYBR Green DNA, 72 h; series mostly up to 28.7 µM
# How it was run: as §1
# P94_40 = test: as above; conditions: P. falciparum in erythrocytes, SYBR Green DNA, 72 h; series mostly up to 28.7 µM
# How it was run: as §1
# PAD = test: as above; conditions: P. falciparum in erythrocytes, SYBR Green DNA, 72 h; series mostly up to 28.7 µM
# How it was run: as §1
# PC15 = test: as above; conditions: P. falciparum in erythrocytes, SYBR Green DNA, 72 h; series mostly up to 28.7 µM
# How it was run: as §1
# PC26 = test: as above; conditions: P. falciparum in erythrocytes, SYBR Green DNA, 72 h; series mostly up to 28.7 µM
# How it was run: as §1
# PC49 = test: as above; conditions: P. falciparum in erythrocytes, SYBR Green DNA, 72 h; series mostly up to 28.7 µM
# How it was run: as §1
# SC27B = test: as above; conditions: P. falciparum in erythrocytes, SYBR Green DNA, 72 h; series mostly up to 28.7 µM
# How it was run: as §1
# TAB109 = test: as above; conditions: P. falciparum in erythrocytes, SYBR Green DNA, 72 h; series mostly up to 28.7 µM
# How it was run: as §1
# TAB113 = test: as above; conditions: P. falciparum in erythrocytes, SYBR Green DNA, 72 h; series mostly up to 28.7 µM
# How it was run: as §1
# TAB165 = test: as above; conditions: P. falciparum in erythrocytes, SYBR Green DNA, 72 h; series mostly up to 28.7 µM
# How it was run: as §1
# W2 = test: as above; conditions: P. falciparum in erythrocytes, SYBR Green DNA, 72 h; series mostly up to 28.7 µM
# How it was run: as §1
# CRL-7250 = normal cell line; test: Cytotoxic Profiling of Annotated Libraries Using Quantitative High-Throughput Screening (AID 1296008); conditions: Five cell lines viability, CellTiter-Glo ATP luminescence, 48-72 h; max response: stronger effect = lower value
# How it was run: (§2)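 Cytotoxicity was measured as CellTiter-Glo ATP luminescence, read after 10 min at room temperature. Compound treatment of the cells lasted 48 or 72 hr at 37 degrees Celsius in a qHTS format.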
# HEK293 = test: as above; conditions: Five cell lines viability, CellTiter-Glo ATP luminescence, 48-72 h; max response: stronger effect = lower value
# How it was run: as §2
# HaCat = test: as above; conditions: Five cell lines viability, CellTiter-Glo ATP luminescence, 48-72 h; max response: stronger effect = lower value
# How it was run: as §2
# KB-3-1 = test: as above; conditions: Five cell lines viability, CellTiter-Glo ATP luminescence, 48-72 h; max response: stronger effect = lower value
# How it was run: as §2
# NIH3T3 = test: as above; conditions: Five cell lines viability, CellTiter-Glo ATP luminescence, 48-72 h; max response: stronger effect = lower value
# How it was run: as §2
# Note: nearly all actives have a fitted effect of over 60% in size.
# Potency is the fitted concentration of half-maximal effect.
structure (smiles),measurement,setting,value
Cc1ncc(CSSCc2cnc(C)c(O)c2CO)c(CO)c1O,Potency,HB3,inactive
same,Potency,ICS,inactive
same,Potency,JCK,inactive
same,Potency,N140,inactive
same,Potency,P93_24,inactive
same,Potency,P94_40,inactive
same,Potency,PAD,inactive
same,Potency,PC15,inactive
same,Potency,PC26,inactive
same,Potency,PC49,inactive
same,Potency,SC27B,inactive
same,Potency,TAB109,inactive
same,Potency,TAB113,inactive
same,Potency,TAB165,inactive
same,Potency,W2,inactive
same,max response,CRL-7250,-3.39%
same,outcome,HEK293,inactive
same,outcome,HaCat,inactive
same,max response,KB-3-1,-0.0269%
same,max response,NIH3T3,4.82%
COC(=O)[C@@H]1CC2=CC(=O)CC[C@]2(C)[C@@]23O[C@@H]2C[C@@]2(C)[C@@H](CC[C@@]24CCC(=O)O4)[C@H]13,Potency,HB3,inactive
same,Potency,ICS,inactive
same,Potency,JCK,inactive
same,Potency,N140,inactive
same,Potency,P93_24,inactive
same,Potency,P94_40,inactive
same,Potency,PAD,inactive
same,Potency,PC15,inactive
same,Potency,PC26,inactive
same,Potency,PC49,inactive
same,Potency,SC27B,inactive
same,Potency,TAB109,inactive
same,Potency,TAB113,inactive
same,Potency,TAB165,inactive
same,Potency,W2,inactive
same,max response,CRL-7250,-2.8%
same,max response,HEK293,3.69%
same,outcome,HaCat,inactive
same,max response,KB-3-1,-7.46%
same,outcome,NIH3T3,inactive
CCCCCCCCCCCCCCCC[N+](C)(C)CC,Potency,HB3,7.08 µM (active)
same,Potency,ICS,1.41 µM (active)
same,Potency,N140,4.47 µM (active)
same,Potency,P93_24,5.62 µM (active)
same,Potency,P94_40,3.98 µM (active)
same,Potency,PAD,8.91 µM (active)
same,Potency,PC15,8.91 µM (active)
same,Potency,PC26,5.36 µM (active)
same,Potency,SC27B,5.62 µM (active)
same,Potency,TAB109,4.47 µM (active)
same,Potency,TAB113,5.01 µM (active)
same,Potency,TAB165,4.47 µM (active)
same,Potency,W2,3.79 µM (active)
same,Potency,CRL-7250,6.68 µM (active)
same,Potency,HEK293,2.99 µM (active)
same,Potency,HaCat,5.96 µM (active)
CCCN1CCCC[C@H]1C(=O)Nc1c(C)cccc1C,Potency,HB3,inactive
same,Potency,ICS,inactive
same,Potency,JCK,inactive
same,Potency,N140,inactive
same,Potency,P93_24,inactive
same,Potency,P94_40,inactive
same,Potency,PAD,inactive
same,Potency,PC15,inactive
same,Potency,PC26,inactive
same,Potency,PC49,inactive
same,Potency,SC27B,inactive
same,Potency,TAB109,inactive
same,Potency,TAB113,inactive
same,Potency,TAB165,inactive
same,Potency,W2,4.78 µM (active)
same,max response,CRL-7250,-6.22%
same,max response,HEK293,-0.54%
same,outcome,HaCat,inactive
same,max response,KB-3-1,-10%
same,max response,NIH3T3,-2.9%
Cc1cc(O)c(C(C)C)cc1Cl,Potency,ICS,10 µM (active)
same,Potency,JCK,inactive
same,Potency,N140,inactive
same,Potency,P93_24,inactive
same,Potency,P94_40,inactive
same,Potency,PAD,inactive
same,Potency,PC15,inactive
same,Potency,PC26,inactive
same,Potency,PC49,inactive
same,Potency,SC27B,inactive
same,Potency,TAB109,inactive
same,Potency,TAB113,inactive
same,max response,CRL-7250,-3.05%
same,outcome,HEK293,inactive
same,outcome,HaCat,inactive
same,max response,KB-3-1,1.71%
same,max response,NIH3T3,2.6%

# — PubChem BioAssay (NCATS)
